# From PubChem BioAssay
# A number with no mark means an inactive call. For some assays here: Results with a measured potency or affinity are listed apart. The source made the active and inactive calls. Unless noted, how the calls were made is not given here.
# Tests used:
# [1] = antimalarial activity against Dd2 strain (AID 2302;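 active means growth inhibition above 50% at the single 2 µM test dose, taken to imply half-maximal potency below 2 µM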;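 further: 0% = DMSO untreated growth and 100% = chloroquine plus artemisinin killed control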); details: P. falciparum Dd2 in RBCs, LDH growth readout, 72 h; at 2 µM; active compounds read high
# [2] = HepG2 cytotoxicity, primary screen, cytotoxicity control for P. falciparum antimalarial project, cell-based, ATP luminescence (AID 2303;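 active means inhibition above 50%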;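 further: 0% = DMSO wells and 100% = digitonin-killed cells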); details: HepG2 viability, 24-48 h, at 10 µM, active compounds read high
# [3] = biological target: L-lactate dehydrogenase (Plasmodium falciparum (isolate CDC / Honduras)) (UniProt Q27743); assay: PfLDH activity inhibition – cell lysate, 3D7 strain, counter-screen for P. falciparum growth inhibition project (AID 2304);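 further: 0% = vehicle and 100% = reference inhibitor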; details: P. falciparum 3D7 crude extract, LDH APAD/NBT absorbance; at 2 µM; active compounds read high
# L-lactate dehydrogenase (Plasmodium falciparum (isolate CDC / Honduras)), sequence (Q27743 whole entry, looked up): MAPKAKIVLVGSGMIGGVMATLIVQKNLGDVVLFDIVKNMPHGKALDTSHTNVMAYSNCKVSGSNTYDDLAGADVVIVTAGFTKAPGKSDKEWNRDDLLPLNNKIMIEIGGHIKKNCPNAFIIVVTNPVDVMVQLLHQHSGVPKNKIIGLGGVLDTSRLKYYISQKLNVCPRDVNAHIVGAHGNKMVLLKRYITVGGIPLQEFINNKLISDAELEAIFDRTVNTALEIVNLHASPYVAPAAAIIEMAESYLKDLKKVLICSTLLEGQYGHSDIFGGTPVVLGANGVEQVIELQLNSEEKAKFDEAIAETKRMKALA
# [4] = inhibition of 3D7 malaria parasite growth – strain 3D7 (AID 2306);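 further: 0% = DMSO wells and 100% = chloroquine plus artemisinin control wells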; details: P. falciparum 3D7 erythrocytic growth, LDH absorbance, 72 h; at 2 µM; active compounds read high
# [5] = biological target: Calcium-dependent protein kinase 1 (Plasmodium falciparum (isolate 3D7)) (UniProt P62344); assay: PfCDPK1 kinase inhibitors, biochemical, TCAMS library (AID 1159585; cut-off not given, nearly all actives have IC50 up to about 0.98 µM;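 further: inhibitors leave more ATP so luminescence rises with inhibition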); details: recombinant PfCDPK1, Kinase-Glo ATP depletion luminescence
# Calcium-dependent protein kinase 1 (Plasmodium falciparum (isolate 3D7)), sequence (P62344 whole entry, looked up): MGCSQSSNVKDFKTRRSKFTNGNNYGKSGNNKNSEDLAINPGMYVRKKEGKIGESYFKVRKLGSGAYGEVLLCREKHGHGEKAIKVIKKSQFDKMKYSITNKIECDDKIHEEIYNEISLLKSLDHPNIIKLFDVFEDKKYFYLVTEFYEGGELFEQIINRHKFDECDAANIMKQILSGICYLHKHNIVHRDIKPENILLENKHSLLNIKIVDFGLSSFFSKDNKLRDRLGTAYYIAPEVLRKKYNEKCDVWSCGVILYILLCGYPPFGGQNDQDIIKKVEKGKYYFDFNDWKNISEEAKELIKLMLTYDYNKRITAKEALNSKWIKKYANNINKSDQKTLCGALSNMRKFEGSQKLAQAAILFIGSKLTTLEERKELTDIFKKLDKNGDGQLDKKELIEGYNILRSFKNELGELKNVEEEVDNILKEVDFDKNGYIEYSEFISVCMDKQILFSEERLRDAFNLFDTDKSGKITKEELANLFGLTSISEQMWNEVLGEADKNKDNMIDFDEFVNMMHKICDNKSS
# [6] = biological target: Plasmodium falciparum protein kinase 6 (PK6, PF3D7_1337100) (UniProt Q8IDW1); assay: PfPK6 kinase inhibitors, biochemical, TCAMS library (AID 1159586); details: recombinant PfPK6, Kinase-Glo ATP depletion luminescence
# Plasmodium falciparum protein kinase 6 (PK6, PF3D7_1337100), sequence (Q8IDW1 1-305): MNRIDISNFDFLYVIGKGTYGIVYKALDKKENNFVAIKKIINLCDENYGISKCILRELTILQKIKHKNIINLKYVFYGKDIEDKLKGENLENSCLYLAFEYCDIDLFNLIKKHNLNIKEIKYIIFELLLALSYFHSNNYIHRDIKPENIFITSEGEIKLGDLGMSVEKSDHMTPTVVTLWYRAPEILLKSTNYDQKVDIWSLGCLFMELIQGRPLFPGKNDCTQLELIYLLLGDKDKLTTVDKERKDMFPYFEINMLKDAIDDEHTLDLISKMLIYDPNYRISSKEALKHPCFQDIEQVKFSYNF
# [7] = biological target: Protein kinase 7 (PK7), Plasmodium falciparum 3D7 (PF3D7_0213400) (UniProt Q7YTF7); assay: inhibition of Plasmodium PK7 catalytic activity – biochemical, TCAMS antimalarial set, Kinase-Glo luminescence (AID 1159587); details: recombinant PfPK7, Kinase-Glo ATP depletion luminescence
# Protein kinase 7 (PK7), Plasmodium falciparum 3D7 (PF3D7_0213400), sequence (Q7YTF7 1-343): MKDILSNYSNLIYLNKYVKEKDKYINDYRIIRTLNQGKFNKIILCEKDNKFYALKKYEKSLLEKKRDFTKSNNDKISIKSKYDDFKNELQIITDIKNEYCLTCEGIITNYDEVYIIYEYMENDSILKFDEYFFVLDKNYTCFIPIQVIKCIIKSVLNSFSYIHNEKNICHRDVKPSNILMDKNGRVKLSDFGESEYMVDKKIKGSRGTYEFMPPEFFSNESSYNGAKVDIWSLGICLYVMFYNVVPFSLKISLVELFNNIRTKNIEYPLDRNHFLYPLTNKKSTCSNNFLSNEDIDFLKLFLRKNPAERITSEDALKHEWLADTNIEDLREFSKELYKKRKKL
# [8] = biological target: Calcium-dependent protein kinase 4 (Plasmodium falciparum (isolate 3D7)) (UniProt Q8IBS5); assay: PfCDPK4 kinase inhibitors, biochemical, TCAMS library (AID 1159588; cut-off not given, nearly all actives have IC50 up to about 0.91 µM); details: recombinant PfCDPK4, Kinase-Glo ATP depletion luminescence
# Calcium-dependent protein kinase 4 (Plasmodium falciparum (isolate 3D7)), sequence (Q8IBS5 whole entry, looked up): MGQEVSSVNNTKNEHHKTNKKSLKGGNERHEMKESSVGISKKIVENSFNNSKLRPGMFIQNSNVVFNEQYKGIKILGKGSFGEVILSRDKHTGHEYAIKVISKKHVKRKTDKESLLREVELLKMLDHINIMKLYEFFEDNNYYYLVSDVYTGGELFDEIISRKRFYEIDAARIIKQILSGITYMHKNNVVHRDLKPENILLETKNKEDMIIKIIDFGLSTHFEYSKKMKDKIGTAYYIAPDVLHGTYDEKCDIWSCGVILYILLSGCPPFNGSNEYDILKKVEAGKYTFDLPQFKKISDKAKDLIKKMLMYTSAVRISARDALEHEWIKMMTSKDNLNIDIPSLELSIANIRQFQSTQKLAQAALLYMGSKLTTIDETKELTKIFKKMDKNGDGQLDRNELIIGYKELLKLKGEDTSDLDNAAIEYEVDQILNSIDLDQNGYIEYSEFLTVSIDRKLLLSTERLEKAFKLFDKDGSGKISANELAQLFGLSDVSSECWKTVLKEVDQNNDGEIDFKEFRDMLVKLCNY
SMILES,growth inhibition [1],inhibition [2],inhibition [3] [%],growth inhibition [4],outcome [5],outcome [6],outcome [7],outcome [8]
O=C(NC1CCCCN(Cc2ccccc2O)C1)c1ccc(Cl)c(Cl)c1 (stereo not given),96% (active),-7%,-1,96% (active),inactive,inactive,inactive,inactive
N#Cc1cccc(C(=O)Nc2ccc(-c3ccc(CN4CCCC4)cc3)cc2)c1,32%,38%,-5,92% (active),inactive,inactive,inactive,inactive
Cc1cc(F)ccc1Nc1nc(N(C)c2ccccc2)c2cccc(O)c2n1,81% (active),38%,2,92% (active),inactive,inactive,inactive,inactive
COCCNCc1cccc(-c2ccc3nccc(Nc4cc(O)ccc4C)c3c2)c1,92% (active),-1%,4,101% (active),inactive,inactive,inactive,inactive
Cc1c(F)cc(C(=O)NC2CC2)cc1-c1ccc2c(cnn2S(=O)(=O)c2ccc(C#N)cc2)c1,92% (active),17%,0,97% (active),inactive,inactive,inactive,inactive
Cc1ccc(-n2c(Sc3ncnc4sccc34)nnc2N2CCCC2)cc1,100% (active),0%,-3,99% (active),inactive,inactive,inactive,inactive
O=C(NCC1CCCCC1)c1cc(=O)c2ccccc2o1,77% (active),-1%,-2,98% (active),inactive,inactive,inactive,inactive
COc1ccc2nc(SC(C)C(=O)c3c[nH]c4ccccc34)[nH]c2c1 (stereo not given),98% (active),-3%,0,100% (active),inactive,inactive,inactive,inactive
Cn1c(N)c(C(=O)CSc2nnc(-c3cccs3)n2Cc2ccccc2)c(=O)n(C)c1=O,68% (active),-13%,-3,85% (active),inactive,inactive,inactive,inactive
O=C(N1CCN(c2ccnc3cc4c(cc23)N(Cc2ccccc2)CC4)CC1)C(F)(F)F,100% (active),8%,3,100% (active),inactive,inactive,inactive,inactive
CCC1CN2CCc3c([nH]c4ccccc34)C2CC1CC1=NCCc2c1[nH]c1ccc(OC)cc21 (stereo not given),68% (active),99% (active),1,101% (active),inactive,inactive,inactive,inactive
CN1CCc2cc(I)c(O)cc2C1Cc1ccccc1Cl (stereo not given),96% (active),-7%,-2,98% (active),inactive,inactive,inactive,inactive
CC(=O)N(C)c1cccc(C(=O)Nc2ccc(-c3cccc(-c4nc5ccc(C(F)(F)F)cc5[nH]4)c3)cc2)c1,10%,79% (active),-2,94% (active),inactive,inactive,inactive,inactive
CNC(=O)/C=C/c1cc(NC(=O)Nc2ccnc3c(Br)cccc23)ccc1OC,68% (active),12%,1,95% (active),inactive,inactive,inactive,inactive
CCCN1CCN(Cc2ccc(-c3ccc(-c4nc5ccccc5[nH]4)s3)cc2)CC1,93% (active),29%,5,103% (active),inactive,inactive,inactive,inactive
CC(C)C[C@H](Nc1ccnc(NCC2CCCCC2)n1)C(=O)NCCOc1ccccc1,73% (active),37%,3,89% (active),inactive,inactive,inactive,inactive
CS(=O)(=O)CCNCc1nc(-c2ccc3c(=O)[nH]cnc3c2)cs1,96% (active),81% (active),0,86% (active),inactive,inactive,inactive,inactive
O=C(Nc1ccc2c(c1)OCCO2)c1cc(-c2cccnc2)nc2ccc(Cl)cc12,27%,2%,-1,95% (active),inactive,inactive,inactive,inactive
O=C(c1cc(-c2cccs2)[nH]n1)N1CCN(S(=O)(=O)c2ccc(Cl)cc2)CC1,95% (active),-1%,3,96% (active),inactive,inactive,inactive,inactive
FC(F)(F)c1cc(C(F)(F)F)c2cc(CNCCCNc3nc4ccccc4[nH]3)[nH]c2c1,99% (active),99% (active),0,100% (active),inactive,inactive,inactive,inactive

SMILES,growth inhibition [1],inhibition [2],inhibition [3] [%],growth inhibition [4],outcome [5],outcome [6],outcome [7],outcome [8]
CC(C)CCCC(C)(C)NC[C@@H](O)[C@H](Cc1ccccc1)NC(=O)c1cccc(CCC2CC2)c1,52% (active),100% (active),0,98% (active),inactive,inactive,inactive,inactive
CC[C@H](C)CNC(=O)c1cncc(-c2ccc(CN(C)C3CCN(C)CC3)cc2)c1,97% (active),-16%,-2,101% (active),inactive,inactive,inactive,inactive
COc1cc(F)c2ncc(Cl)c(CCN3CCC(NCc4ccc5c(c4)NC(=O)CS5)CC3)c2c1,85% (active),27%,-6,100% (active),inactive,inactive,inactive,inactive
Cc1ccc(CNC(=O)[C@H](CCCN)Nc2cc(C)nc(Nc3ccccc3)n2)cc1,-4%,-2%,2,90% (active),inactive,inactive,inactive,inactive
COc1ccc(CNCc2cccc(-c3ccc(-c4nc5ccccc5[nH]4)cc3)c2)cc1,60% (active),22%,2,101% (active),inactive,inactive,inactive,inactive
COC(=O)CCCOc1cc(Cc2cnc(N)nc2N)cc(OC)c1OC,-4%,12%,-6,95% (active),inactive,inactive,inactive,inactive
c1cc(-c2ccc(CNCCc3ccncc3)cc2)cc(-c2nc3ccccc3[nH]2)c1,99% (active),41%,-8,101% (active),inactive,inactive,inactive,inactive
O=C(C=Cc1ccc(Cl)c(Cl)c1)NCCCCCN1CCCC(CCCNC(=O)c2ccc3c(c2)OCO3)C1 (stereo not given),4%,30%,3,95% (active),inactive,inactive,inactive,inactive
CN(C)CCC1CCN(CCS(=O)(=O)c2cccc(Nc3ccc(-c4cccc(F)c4)cn3)c2)CC1,59% (active),94% (active),5,100% (active),inactive,inactive,inactive,inactive
COc1ccc(-c2cc(C(=O)N3CCc4ccccc43)c3ccccc3n2)cc1OC,48%,5%,3,85% (active),inactive,inactive,inactive,inactive
c1ccc(-c2cc3cccc(-c4nc5ccncc5[nH]4)c3o2)cc1,95% (active),37%,-6,100% (active),inactive,inactive,inactive,inactive
Cn1cccc1C(=O)C(=O)Nc1cccc(-c2ccc(-c3nc4ccc(C(F)(F)F)cc4[nH]3)cc2)c1,27%,62% (active),-7,94% (active),inactive,inactive,inactive,inactive
O=C(Nc1cccc(CN2CCCN(CCc3ccccc3)CC2)c1)c1ccc(Cl)c(Cl)c1,15%,41%,-5,86% (active),inactive,inactive,inactive,inactive
COc1ccc2c(NN=Cc3ccccn3)ccnc2c1,96% (active),14%,-2,102% (active),inactive,inactive,inactive,inactive
O=S(=O)(Nc1cccc(CCN2CCC(N3CCCCC3)CC2)c1)c1ccc2c(c1)OCCO2,5%,8%,-1,91% (active),inactive,inactive,inactive,inactive
COc1ccc(CCN2CCC(CN(C)Cc3cnn(-c4ccccc4)c3)CC2)cc1,5%,25%,-1,90% (active),inactive,inactive,inactive,inactive
CCCCC(=O)NC(c1cccs1)c1cc(Cl)c2cccnc2c1O (stereo not given),90% (active),50% (active),1,93% (active),inactive,inactive,inactive,inactive
CCNc1cc(C(=O)N[C@@H](Cc2ccccc2)[C@H](O)CN[C@@H]2CCc3ccccc32)cc(N2CCCCS2(=O)=O)c1,97% (active),-7%,4,98% (active),inactive,inactive,inactive,inactive
COc1ccc(Nc2nccc(N3CCC(NC(=O)C(C)c4ccc(Cl)cc4)C3)n2)cc1 (stereo not given),97% (active),35%,-4,85% (active),inactive,inactive,inactive,inactive
O=C(Nc1cc(C(F)(F)F)ccc1N1CCOCC1)C(Cl)(Cl)Cl,100% (active),-5%,5,100% (active),inactive,inactive,inactive,inactive
